Consider 40 molecules from PubChem BioAssay (NCI).

The panel holds about 83,000 compounds, 20% with a hit somewhere; the sample as a whole holds those more often.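 Step 1: grow cells in 96-well plates. Step 2: add test compound at a single concentration. Step 3: incubate 48 h. Step 4: record percent growth.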 A number with no mark means an inactive call. Activity calls are given as the source filed them. The calls were made as follows: active = growth percent below 10; inactive = the rest.

For the test, the system named is MDA-MB-468 breast. Nature of the test: NCI-60 one-dose screen, 48 h (100 = growth as untreated, 0 = no growth, -100 = all killed). The note with it: 10 µM unless noted.
As for `O=C(NCc1cccc(CNC(=O)Nc2nc3ccccc3[nH]2)c1)Nc1nc2ccccc2[nH]1`, the growth was -20.2% (active). For `C=C(C)[C@@H]1CC[C@]2(COC)CC[C@]3(C)[C@H](CC[C@@H]4[C@@]5(C)CCCNC(C)(C)[C@@H]5CC[C@]43C)[C@@H]12` the value was -50.5% (active); for `C=C1C(=O)O[C@H]2[C@H]1CC/C(COC(=O)c1ccc(Br)cc1)=C\CC[C@@]1(C)O[C@@H]21`, -23.1% (active). As to `CCC(=C(c1ccc(OCCN(C)C)cc1)c1ccc(OCCN(C)C)cc1)c1ccc(Cl)cc1`, the growth was -82.8% (active). On to `COc1cc2nc(-c3ccc(Cl)cc3)cc(OCCCN3CCOCC3)c2cc1OC`, for which the growth was 59.9%.

For the molecule `c1ccc(CN2C(c3ccccc3)=Nc3ccccc3C2c2c[nH]c3ccccc23)cc1` (stereo not given), the growth was 12.4%. In the case of `CC(=O)c1cc(Cl)ccc1O` it was 97.5%; in that of `CCOC(=O)c1ccc(NC(=O)N2CC(C)OC(C)C2)cc1` (stereo not given), 91.7%.

For the molecule `CN(C)CCC(O)(Cc1ccccc1)c1ccccc1` (stereo not given), the growth is 110%. On to `CCOC(=O)C1=C(C)C(Cl)=N/C1=C\c1[nH]c(Cl)c(C)c1C(=O)OCC`, for which the growth is 102%. In the case of `COC(=O)/C=C1/CCCCC1(C)C(=O)OC` (stereo not given) it was 103%; in that of `CN1CCCCC1CCN1c2ccccc2Sc2ccc(Cl)cc21` (stereo not given), 30.2%; in that of `COC1OC(COS(=O)OC)C(O)C(O)C1OS(=O)OC` (stereo not given), 96.4%.

For the molecule `Fc1ccc2nc3c(cc2c1)CSc1nnc(-c2ccc[nH]c2=S)n1N3`, the growth was 105%.

As to `c1cnc2[nH]cc(-c3nc(-c4ccsc4)cs3)c2c1`, the growth is 74.6%.

As to `CCN1C(=O)N(CC)C2SC(N/N=C/c3ccccc3)=NC21` (stereo not given), the growth is 34.4%. In the case of `Cc1nnc2nc(N)[nH]n2c1=O` it was 108%; in that of `Cc1[nH]cnc1/C=C1\SC(N2CCCCC2)=NC1=O`, 101%. In the case of `COc1cc(NC(=O)Nc2cnc(Nc3ccc(N4CCOCC4)cc3)nc2Oc2ccc(F)cc2)cc(OC)c1` it was 95.5%. On to `COc1cc(-c2nc(C(=O)Nc3ccc(C)cc3)nn2-c2ccc(F)c(F)c2)cc(OC)c1OC`, for which the growth was 109%. `CC1=C2[C@@H](CC1)[C@]1(C)O[C@@](C3CCNCC3)(C[C@H]1OC(=O)CO)[C@H]2OC(=O)/C=C/c1ccccc1`: the growth is 75.3%. In the case of `COC(=O)c1ccc2c(c1)c1c(C)c3ccncc3c(C)c1n2C` it was 39.5%; in that of `COc1ccc(-c2nc3c(N)c(CO)cnc3s2)cc1`, 57.6%.

Regarding `CCOc1ccc(NC(=O)CSc2oc(-c3ccccc3)nc2S(=O)(=O)c2ccc(C)cc2)cc1`, the growth is 53%. Take `Cc1ccc(NC(=O)CSc2nc3ccccc3c(=O)n2CCc2ccccc2)c(C(=O)O)c1`: the growth is 110%. In the case of `CC(C)Cc1nc(Nc2ccccc2)[nH]c(=O)c1C#N`, the growth is 14.5%. Turning to `Brc1ccc2c(c1)CN(C1CCCCC1)CO2`, the growth was 110%. Turning to `OC(c1cccc(C(F)(F)F)c1)c1cnccc1NC1CCCCC1` (stereo not given), the growth was 33%. As for `CCN1C(=O)/C(=c2\sc3n(c2=O)C2C(NN=3)N(CC)C(=O)N2CC)c2ccccc21` (stereo not given), the growth was -13.5% (active). Turning to `Cn1cc(-c2csc(-c3cn(CCO)c4ccc(F)cc34)n2)c2cccnc21`, the growth was -16.5% (active). In the case of `CCN(CC)c1ccc(N=C2C=CC(=O)C=C2NC(C)=O)cc1` it was 98.7%; in that of `CCOC(=O)C1C(C(=O)OCC)C2C(=O)C3C(C(=O)OCC)C(C(=O)OCC)C3C(=O)C12` (stereo not given), 98.5%. In the case of `Nc1n[nH]c2cc(F)c([C@@H]3Nc4c(F)cc5[nH]ncc5c4[C@H]4C5CCC(C5)[C@@H]34)cc12` (stereo not given in full) it was -0.149% (active); in that of `CN(C)C(=O)c1cc(-c2ccc3ncnc(NCc4ccccc4)c3c2)cnc1N`, 71.9%; in that of `O=C1/C(=C/c2ccc(Br)cc2)C=C(c2ccccc2)N1CCc1ccccc1`, 45%. In the case of `COc1ccc(/C=C/c2c(C(=O)/C=C/c3ccc(F)cc3)c(C)nc3ccccc23)cc1` it was 51.5%; in that of `CC1=CC(=O)OC1C/C=C(\C)CCC1[C@@]2(C)CCC[C@@](C)(C(=O)O)C2CC[C@@]1(C)O` (stereo not given in full), 102%. For `Cc1nc2sc(C(=O)Nc3cccc4ccccc34)c(N)c2cc1C(O)c1ccccc1` (stereo not given), the growth was 18.1%. For `CN1CCCN(CCNc2nccc(-c3c(-c4cccc(O)c4)nc4sccn34)n2)S1(=O)=O` the value was 68.9%; for `Cn1cc(-c2csc(-c3c[nH]c4ncccc34)n2)c2cc(Br)cnc21`, 15.4%.
